Results filed as inconclusive are left out. Activity calls are given as the source filed them. Calls come from the whole dose curve.
How the values were obtained:
[1] = biological target: Acetylcholinesterase (Homo sapiens) (UniProt P22303); assay: Acetylcholinesterase (AChE) small molecule antagonists: colormetric cell-based qHTS assay (AID 1347395); note: nearly all actives have a fitted effect of over 30% in size
How it was run: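 Homogeneous whole-cell format. SH-SY5Y cells seeded overnight, dosed with compound (30 min, 37 C, 5% CO2), then given DTNB/acetylthiocholine cocktail for 90 min at 37 C; colorimetric signal.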

[2] = biological target: Acetylcholinesterase (Homo sapiens) (UniProt P22303); assay: Acetylcholinesterase (AChE) small molecule antagonists: enzyme-based qHTS assay (AID 1347397); settings: Potency: AChE enzyme activity inhibition; outcome: AChE enzyme activity inhibition; note: nearly all actives have a fitted effect of over 55% in size
How it was run: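 Recombinant human AChE, dispensed at 50 mU/mL, was preincubated with Tox21 10K compounds or DMSO vehicle for 30 min at room temperature. DTNB plus acetylthiocholine was then added, and thiocholine was measured colorimetrically after a further 10 min.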

[3] = biological target: Acetylcholinesterase (Homo sapiens) (UniProt P22303); assay: Acetylcholinesterase (AChE) small molecule antagonists: fluorescence cell-based qHTS assay (AID 1347398); settings: Potency: AChE activity; outcome: AChE activity; note: nearly all actives have a fitted effect of over 50% in size
How it was run: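 Human SH-SY5Y cells were plated overnight at 37 C, exposed to compound for 30 min at 37 C, 5% CO2, then given acetylthiocholine plus Thiolite Green for 40 min at room temperature; thiocholine fluorescence (Ex/Em 490/520 nm) reports endogenous AChE activity.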

[4] = biological target: Acetylcholinesterase (Homo sapiens) (UniProt P22303); assay: Acetylcholinesterase (AChE) small molecule antagonists: enzyme-based qHTS assay with human liver microsomes (AID 1347399); settings: Potency: qHTS inhibition; outcome: qHTS inhibition; note: nearly all actives have a fitted effect of over 60% in size
How it was run: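 Recombinant human AChE (50 mU/mL in the enzyme mix) and human liver microsomes (0.25 mg/mL final) were preincubated with compound and NADPH (0.25 mg/mL final) for 30 min at 37 C. Acetylthiocholine/DTNB was then added; thiocholine was read colorimetrically after 10 min at room temperature.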
% is set by controls: 0 for no effect and ±100 for the full control effect.

Sequence of Acetylcholinesterase (Homo sapiens) (P22303 whole entry, looked up): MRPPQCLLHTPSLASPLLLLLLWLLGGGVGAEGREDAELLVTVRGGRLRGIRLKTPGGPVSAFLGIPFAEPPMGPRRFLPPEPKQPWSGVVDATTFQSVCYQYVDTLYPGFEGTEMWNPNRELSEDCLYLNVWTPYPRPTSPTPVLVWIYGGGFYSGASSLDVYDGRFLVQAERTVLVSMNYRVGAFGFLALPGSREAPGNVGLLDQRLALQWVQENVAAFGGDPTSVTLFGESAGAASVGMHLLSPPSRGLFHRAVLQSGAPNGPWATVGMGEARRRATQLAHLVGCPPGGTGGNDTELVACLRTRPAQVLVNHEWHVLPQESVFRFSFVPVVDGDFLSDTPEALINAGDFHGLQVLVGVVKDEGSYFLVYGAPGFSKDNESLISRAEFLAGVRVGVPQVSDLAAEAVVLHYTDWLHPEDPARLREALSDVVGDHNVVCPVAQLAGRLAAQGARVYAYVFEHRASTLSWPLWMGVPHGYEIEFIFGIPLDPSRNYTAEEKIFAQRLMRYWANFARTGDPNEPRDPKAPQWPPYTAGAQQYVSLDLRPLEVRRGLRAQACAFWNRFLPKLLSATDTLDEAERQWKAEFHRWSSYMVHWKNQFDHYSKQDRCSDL

CCCCCCCCCCCCCCBr
inactive: Potency [1] | Potency [2] | Potency [3] | Potency [4]

O=C(Nc1ccccc1)OCC(CN1CCCCC1)OC(=O)Nc1ccccc1 (stereo not given)
inactive: Potency [1] | Potency [2] | Potency [3] | Potency [4]

C[C@@H](NCCCc1cccc(C(F)(F)F)c1)c1cccc2ccccc12
inactive: Potency [1] | Potency [2] | Potency [3] | Potency [4]

O=C(O)c1cccc(Cl)c1Cl
inactive: Potency [1] | Potency [2] | Potency [3] | Potency [4]

OC[C@H]1O[C@@H]2O[C@H]3[C@H](O)[C@@H](O)[C@@H](O[C@H]4[C@H](O)[C@@H](O)[C@@H](O[C@H]5[C@H](O)[C@@H](O)[C@@H](O[C@H]6[C@H](O)[C@@H](O)[C@@H](O[C@H]7[C@H](O)[C@@H](O)[C@@H](O[C@H]1[C@H](O)[C@H]2O)O[C@@H]7CO)O[C@@H]6CO)O[C@@H]5CO)O[C@@H]4CO)O[C@@H]3CO
inactive: Potency [1] | Potency [2] | Potency [3] | Potency [4]

CC(C)(C)c1n[nH]c(=O)n(N)c1=O
inactive: Potency [1] | Potency [2] | Potency [3] | Potency [4]

O=C(O)CCCCC(=O)O
inactive: Potency [1] | Potency [2] | Potency [3] | Potency [4]

CC(C)(Oc1ccc(CCNC(=O)c2ccc(Cl)cc2)cc1)C(=O)O
inactive: Potency [1] | Potency [2] | Potency [3] | Potency [4]

CN(N=O)C(=O)N[C@@H]1[C@@H](O)[C@H](O)[C@@H](CO)O[C@@H]1O
inactive: Potency [1] | Potency [2] | Potency [3] | Potency [4]

CC(C)(C)c1ccc(CCC=O)cc1
inactive: Potency [1] | Potency [2] | Potency [3] | Potency [4]

CCCCC/C=C/C=C/C=O
inactive: Potency [1] | Potency [2] | Potency [3] | Potency [4]

CCCCOC(=O)CC#N
inactive: Potency [1] | Potency [2] | Potency [3] | Potency [4]

COc1cccc(CCc2ccccc2OCC(CN(C)C)OC(=O)CCC(=O)O)c1 (stereo not given)
inactive: Potency [1] | Potency [2] | Potency [3] | Potency [4]

O=C(O)Cc1cc(I)c(Oc2cc(I)c(O)c(I)c2)c(I)c1
inactive: Potency [1] | Potency [2] | Potency [3] | Potency [4]

CC(O)CO (stereo not given)
inactive: Potency [1] | Potency [2] | Potency [3] | Potency [4]

[O-][N+](=Nc1ccccc1)c1ccccc1
inactive: Potency [1] | Potency [2] | Potency [3] | Potency [4]

CCc1cc(Cc2cc(CC)cc(C(C)(C)C)c2O)c(O)c(C(C)(C)C)c1
inactive: Potency [1] | Potency [2] | Potency [3] | Potency [4]

Cc1cccc2c1cc1ccc3cccc4ccc2c1c34
inactive: Potency [1] | Potency [2] | Potency [3] | Potency [4]

CCCN(C1CCN(C(=O)C2CCNCC2)CC1)[C@@H]1CCc2ccc(OC)cc2C1
inactive: Potency [1] | Potency [2] | Potency [3] | Potency [4]

Cc1[nH]nc2c1N=C(c1ccccc1Cl)c1cc([N+](=O)[O-])ccc1N2
inactive: Potency [1] | Potency [2] | Potency [3] | Potency [4]

Clc1nc(C(Cl)(Cl)Cl)c(Cl)c(Cl)c1Cl
inactive: Potency [1] | Potency [2] | Potency [3] | Potency [4]

CCCCCC(=O)OCC
inactive: Potency [1] | Potency [2] | Potency [3] | Potency [4]

CCN(CCC#N)c1ccc(N=Nc2c(Cl)cc([N+](=O)[O-])cc2Cl)cc1
inactive: Potency [1] | Potency [2] | Potency [3] | Potency [4]

C=Cc1ccccc1
inactive: Potency [1] | Potency [2] | Potency [3] | Potency [4]

CC(CCC(=O)O)(c1ccc(O)cc1)c1ccc(O)cc1
inactive: Potency [1] | Potency [2] | Potency [3] | Potency [4]

Cc1cc(C)c(O)c(C)c1
inactive: Potency [1] | Potency [2] | Potency [3] | Potency [4]

CCC(Cc1c(I)cc(I)c(N)c1I)C(=O)O (stereo not given)
inactive: Potency [1] | Potency [2] | Potency [3] | Potency [4]

CC(C)n1nc(-c2cc3cc(O)ccc3[nH]2)c2c(N)ncnc21
inactive: Potency [1] | Potency [2] | Potency [3] | Potency [4]

CCCCC(C)C(=O)O (stereo not given)
inactive: Potency [1] | Potency [2] | Potency [3] | Potency [4]

O=C1CCCCCCCCCCOCCCCO1
inactive: Potency [1] | Potency [2] | Potency [3] | Potency [4]

C=C(C)C(=O)OCCOc1ccccc1
inactive: Potency [1] | Potency [2] | Potency [3] | Potency [4]

c1ccc2cc3ccccc3cc2c1
inactive: Potency [1] | Potency [2] | Potency [3] | Potency [4]

CNC(=S)NN
inactive: Potency [1] | Potency [2] | Potency [3] | Potency [4]

CC(C)(C)S
inactive: Potency [1] | Potency [2] | Potency [3] | Potency [4]

CCCCCCCCCCCCCCCC(=O)OC
inactive: activity, negative = inhibition [1] 2.77% [at 23.6 µM] | activity change, negative = inhibition [2] -0.557% [at 23.6 µM] | activity change, negative = inhibition [3] 2.99% [at 23.8 µM] | activity change, negative = inhibition [4] 0.243% [at 23.6 µM]

C=C(c1ccc(C(=O)O)cc1)c1cc2c(cc1C)C(C)(C)CCC2(C)C
inactive: Potency [1] | Potency [2] | Potency [3] | Potency [4]

CC(=O)OCC(=O)[C@@]1(O)CCC2C3CCC4=CC(=O)CC[C@]4(C)C3[C@@H](O)C[C@@]21C (stereo not given in full)
inactive: Potency [1] | Potency [2] | Potency [3] | Potency [4]

CC1=NN(c2cc(S(=O)(=O)O)ccc2Cl)C(=O)C1N=Nc1ccccc1 (stereo not given)
inactive: Potency [1] | Potency [2] | Potency [3] | Potency [4]

CC(C)(C)c1n[nH]c(=S)n(N)c1=O
inactive: Potency [1] | Potency [2] | Potency [3] | Potency [4]

O=S(=O)(O)c1cc(S(=O)(=O)O)c2c(N=Nc3ccccc3)c(O)ccc2c1
inactive: Potency [1] | Potency [2] | Potency [3] | Potency [4]

CCCCCCCCC1CO1 (stereo not given)
inactive: Potency [1] | Potency [2] | Potency [3] | Potency [4]

CO[Si](CCCNCCNCCN)(OC)OC
inactive: Potency [1] | Potency [2] | Potency [3] | Potency [4]

CCCCCCCCCCCSCC(=O)O
inactive: Potency [1] | Potency [2] | Potency [3] | Potency [4]

CC(=O)c1sc(C)nc1C
inactive: Potency [1] | Potency [2] | Potency [3] | Potency [4]

CCO[Si](CCCCl)(OCC)OCC
inactive: Potency [1] | Potency [2] | Potency [3] | Potency [4]

Clc1ccc(Nc2nnc(Cc3ccncc3)c3ccccc23)cc1
inactive: Potency [1] | Potency [2] | Potency [3] | Potency [4]

CC(C)c1ccc(O)c(C(C)C)c1
inactive: Potency [1] | Potency [2] | Potency [3] | Potency [4]

C#C[C@]1(O)CC[C@H]2[C@@H]3CCc4cc(OC)ccc4[C@H]3CC[C@@]21C
inactive: Potency [1] | Potency [2] | Potency [3] | Potency [4]

CC(=O)Oc1ccccc1C(=O)Nc1ncc([N+](=O)[O-])s1
inactive: Potency [1] | Potency [2] | Potency [3] | Potency [4]

CC1(N)CCC(C(C)(C)N)CC1 (stereo not given)
inactive: Potency [1] | Potency [2] | Potency [3] | Potency [4]

O=C(Nc1ccc(C(=O)O)c(O)c1)c1ccccc1
inactive: Potency [1] | Potency [2] | Potency [3] | Potency [4]

CC1(C)OC(=O)NC1=O
inactive: Potency [1] | Potency [2] | Potency [3] | Potency [4]

CCCC(=O)OCCC(C)CCC=C(C)C (stereo not given)
inactive: Potency [1] | Potency [2] | Potency [3] | Potency [4]

O=c1c(-c2ccc(O)cc2)coc2cc(O)ccc12
inactive: Potency [1] | Potency [2] | Potency [3] | Potency [4]

CCCCOC(=O)c1ccccc1
inactive: Potency [1] | Potency [2] | Potency [3] | Potency [4]

CC(O)CN(CCN(CC(C)O)CC(C)O)CC(C)O (stereo not given)
inactive: Potency [1] | Potency [2] | Potency [3] | Potency [4]

CC(=O)Oc1cccc(O)c1
inactive: Potency [1] | Potency [2] | Potency [3] | Potency [4]

C=CC(=O)OCCOCCOC(=O)C=C
inactive: Potency [1] | Potency [2] | Potency [3] | Potency [4]

CCCCCCCCCCCCI
inactive: Potency [1] | Potency [2] | Potency [3] | Potency [4]

CCCCC(CC)COC(=O)CCCCC(=O)OCc1ccccc1 (stereo not given)
inactive: Potency [1] | Potency [2] | Potency [3] | Potency [4]

— PubChem BioAssay (Tox21)
